# Measured values: PubChem BioAssay AID504333 (National Center for Advancing Translational Sciences (NCATS), 2011)
# Values joined by “and” are separate entries in the source; they are usually repeats but may differ in a detail not shown here. Equal values may be shown once. Among all 360,000 compounds or so, about 16,000 (4.4%) were called active. Another 9% or so got no clear call; they are omitted. Calls follow the shape of the dose curve; as a rule, active = well fitted inhibition curve with a large enough effect; inconclusive = small, poorly fitted or top-dose-only effect; inactive = no such curve, though single readings can be large or run the other way. The sample as a whole holds a higher share of actives than the screen did. A structure can be active in one record and inactive in another.
# Biological target: Bromodomain adjacent to zinc finger domain protein 2B (Homo sapiens) (UniProt Q9UIF8)
# Assay: qHTS Assay for Inhibitors of BAZ2B; also: nearly all actives have a fitted effect of over 60% in size
# Conditions: AlphaScreen BAZ2B-H3K14Ac peptide displacement; series mostly up to 114 µM; activity change, negative = inhibition: at the top concentration
# Outline: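 Compounds, titrated to a top concentration of 110 uM, were incubated 30 min at room temperature with preformed BAZ2B/acetyl-K14 H3 peptide complex (50 nM each). Proximity signal was measured by AlphaScreen after 20 min with beads.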
# % is scaled to controls: 0 for no effect and ±100 for the full control effect; potency is read from the fitted curve at half-maximal effect.
# Chain of Bromodomain adjacent to zinc finger domain protein 2B (Homo sapiens) (Q9UIF8 whole entry, looked up, the tested form may be a part): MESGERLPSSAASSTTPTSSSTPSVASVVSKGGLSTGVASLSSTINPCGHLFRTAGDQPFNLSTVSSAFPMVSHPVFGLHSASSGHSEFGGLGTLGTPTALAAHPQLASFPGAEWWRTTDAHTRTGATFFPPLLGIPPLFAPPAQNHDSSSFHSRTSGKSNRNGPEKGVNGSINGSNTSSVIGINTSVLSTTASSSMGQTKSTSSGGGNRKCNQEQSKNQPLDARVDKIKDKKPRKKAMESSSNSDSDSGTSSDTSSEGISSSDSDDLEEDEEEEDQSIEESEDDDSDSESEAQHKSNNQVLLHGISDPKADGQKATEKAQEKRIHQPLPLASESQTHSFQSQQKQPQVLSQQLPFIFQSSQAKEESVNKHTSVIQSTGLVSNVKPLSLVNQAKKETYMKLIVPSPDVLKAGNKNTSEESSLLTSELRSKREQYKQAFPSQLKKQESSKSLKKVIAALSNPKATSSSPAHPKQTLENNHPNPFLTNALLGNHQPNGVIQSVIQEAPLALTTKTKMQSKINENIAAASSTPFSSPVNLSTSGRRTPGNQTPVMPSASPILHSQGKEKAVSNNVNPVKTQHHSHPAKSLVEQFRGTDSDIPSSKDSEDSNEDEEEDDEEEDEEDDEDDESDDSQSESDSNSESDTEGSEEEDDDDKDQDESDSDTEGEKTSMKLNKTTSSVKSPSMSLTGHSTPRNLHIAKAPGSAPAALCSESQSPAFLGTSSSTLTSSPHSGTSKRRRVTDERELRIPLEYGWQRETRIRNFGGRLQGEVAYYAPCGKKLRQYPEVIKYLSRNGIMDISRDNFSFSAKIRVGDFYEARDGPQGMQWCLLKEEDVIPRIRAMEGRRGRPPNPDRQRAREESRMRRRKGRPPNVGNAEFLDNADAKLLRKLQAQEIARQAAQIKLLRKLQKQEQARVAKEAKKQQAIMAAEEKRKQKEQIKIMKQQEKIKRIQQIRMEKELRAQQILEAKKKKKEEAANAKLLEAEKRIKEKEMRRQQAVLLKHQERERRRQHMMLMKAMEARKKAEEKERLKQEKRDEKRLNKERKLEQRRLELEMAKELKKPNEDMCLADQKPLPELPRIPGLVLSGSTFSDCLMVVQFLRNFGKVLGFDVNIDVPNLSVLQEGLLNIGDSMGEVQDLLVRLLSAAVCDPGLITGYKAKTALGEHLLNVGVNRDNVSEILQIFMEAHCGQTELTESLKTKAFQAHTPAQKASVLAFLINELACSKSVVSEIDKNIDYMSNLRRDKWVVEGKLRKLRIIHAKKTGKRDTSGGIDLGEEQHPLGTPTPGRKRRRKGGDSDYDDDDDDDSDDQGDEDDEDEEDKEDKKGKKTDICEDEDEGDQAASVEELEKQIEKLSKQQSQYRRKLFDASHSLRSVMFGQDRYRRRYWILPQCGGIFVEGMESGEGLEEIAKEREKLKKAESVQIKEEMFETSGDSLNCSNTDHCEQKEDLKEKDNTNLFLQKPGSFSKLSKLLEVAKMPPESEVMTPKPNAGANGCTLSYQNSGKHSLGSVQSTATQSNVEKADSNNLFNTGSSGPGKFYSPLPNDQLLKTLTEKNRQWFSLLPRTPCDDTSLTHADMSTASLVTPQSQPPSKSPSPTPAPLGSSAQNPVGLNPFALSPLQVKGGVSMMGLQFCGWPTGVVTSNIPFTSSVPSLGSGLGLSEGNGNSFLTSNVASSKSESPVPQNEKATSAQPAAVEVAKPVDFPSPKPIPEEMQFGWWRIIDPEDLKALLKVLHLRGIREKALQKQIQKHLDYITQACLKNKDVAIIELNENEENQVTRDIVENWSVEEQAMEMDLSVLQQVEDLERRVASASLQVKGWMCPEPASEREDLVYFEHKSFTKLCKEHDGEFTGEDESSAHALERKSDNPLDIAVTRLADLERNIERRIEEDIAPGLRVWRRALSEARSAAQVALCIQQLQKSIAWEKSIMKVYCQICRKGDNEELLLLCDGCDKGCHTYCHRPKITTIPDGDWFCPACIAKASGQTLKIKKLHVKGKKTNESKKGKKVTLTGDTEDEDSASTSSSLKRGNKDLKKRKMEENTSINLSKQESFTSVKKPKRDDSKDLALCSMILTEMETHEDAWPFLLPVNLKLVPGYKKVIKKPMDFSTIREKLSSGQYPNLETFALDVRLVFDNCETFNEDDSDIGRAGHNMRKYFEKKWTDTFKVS
SMILES,"activity change, negative = inhibition",Potency
CN(C)S(=O)(=O)c1ccc(Oc2ccc(S(=O)(=O)N(C)C)cc2)cc1,0.486% (inactive),–
COc1ccc(/C=C/C(=O)N2CCCC2)cc1OC,2.76% (inactive),–
COc1ccc(Cl)cc1C(=O)Nc1ccc(N(C)C(C)=O)cc1,-1.13% (inactive),–
CCOc1cc(CNn2c(C)nnc2SCC(=O)NC(C)(C)C)ccc1OCC(=O)NC(C)(C)C,0.418% (inactive),–
COCCCn1c(SCC(=O)Nc2ccccc2)nnc1-c1ccncc1,2.13% (inactive),–
COc1ccc(-c2nc3scc(CCNS(=O)(=O)c4cc(F)ccc4OC)n3n2)cc1OC,-14.6% (inactive),–
C/C=C/c1ccc(OCCOc2ccc(C=O)cc2OC)c(OC)c1,-0.85% (inactive),–
O=c1cc(-c2ccccc2)n2c(SCc3ccccc3)nnc2[nH]1,1.16% (inactive),–
COc1ccc(CNC(=O)c2ccc3c(O)c(S(=O)(=O)c4ccccc4)c(=O)[nH]c3c2)cc1,-23.6% (inactive),–
Cn1c(COc2ccc(Cl)cc2)nc2ccccc2c1=O,–,50.1 µM (active)
CSc1ncc(C(=O)NCc2ccccc2Cl)c(C(F)(F)F)n1,12.8% (inactive),–
COc1cc(/C=C2/SC(=S)N(Cc3ccccc3)C2=O)cc(OC)c1O,–,12.6 µM (active)
CCOc1ccccc1C(=O)Nc1ccc(S(=O)(=O)N2CCCCC2c2cccnc2)cc1 (centres undefined),0.817% (inactive),–
COc1cc2c(cc1OC)C(c1ccccc1Br)NC(=O)C2 (centres undefined),-6.18% (inactive),–
C=C(C)CNC(=S)N/N=C/c1ccccc1OCC(=O)O,-35.9% (inactive),–
CC1CCCN(C(=O)c2cc(-c3ccco3)nc3ccccc23)C1 (centres undefined),2.27% (inactive),–
COc1ccccc1CNc1ccc(-c2nc(-c3ccccc3C)no2)cc1[N+](=O)[O-],-15% (inactive),–
COC(=O)c1cccc(NC(=O)c2cccc(N3C(=O)CCC3=O)c2)c1,12.5% (inactive),–
CC(C)c1ccc2c(c1)c(SC(C)(C)C)c(CC(C)(C)C(=O)O)n2Cc1ccc(Cl)cc1,–,inactive and 50.1 µM (active)
COc1ccccc1NC(=O)c1oc2ccccc2c1NC(=O)C(C)C,0.844% (inactive),–
CC(C)(C)c1ccc(OC2=CS(=O)(=O)c3ccccc32)cc1,3.61% (inactive),–
CCCC(=O)Nc1ccc2oc(-c3ccc(O)c(Br)c3)nc2c1,2.4% (inactive),–
COc1ccc(Nc2ncc(C(=O)Nc3cc(C)ccc3OC)c3ccccc23)cc1,-2.1% (inactive),–
O=C(NCCN1C(=O)S/C(=C\c2cccnc2)C1=O)c1cccc(OC(F)F)c1,4.16% (inactive),–

SMILES,"activity change, negative = inhibition",Potency
CCOc1ccc2nc(N3CCC(C(=O)Nc4cc(C)ccc4C)CC3)sc2c1,3.43% (inactive),–
COc1cc(C(=O)NCCS(=O)(=O)N2CCN(c3ccccc3)CC2)cc(OC)c1OC,-20% (inactive),–
O=C(CC(=O)N/N=C\c1ccc(F)cc1)NCCc1ccccc1,5.67% (inactive),–
CCOC(=O)N1CCN(C(c2cccnc2)c2ccc3cccnc3c2O)CC1 (centres undefined),–,15.8 µM (active)
CCC1CN(S(=O)(=O)c2cc(-c3cc(C)no3)ccc2C)c2cc(C)ccc2O1 (centres undefined),4.05% (inactive),–
Cc1ccc(C(=O)NC(=S)Nc2ccccc2C)cc1,–,89.1 µM (active)
CN(C)c1ccc(C(CNC(=O)c2ccc(F)cc2)c2c[nH]c3ccccc23)cc1 (centres undefined),–,12.6 µM (active)
COc1ccc(C(=O)NCC(c2ccc(N(C)C)cc2)N2CCc3ccccc32)c(OC)c1 (centres undefined),-12.9% (inactive),–
CCOC(=O)N1CCc2c(sc(NCc3cccc(F)c3)c2C(=O)Nc2ccccc2OCC)C1,-24.5% (inactive),–
CCOc1ccc(CCNC(=O)CN(c2ccc(C)cc2)S(=O)(=O)N(C)C)cc1OCC,1.55% (inactive),–
O=C(CSc1nccn1-c1ccc(F)cc1)Nc1cccc2ccccc12,–,7.94 µM (active)
COc1ccc(C)cc1NC(=O)CCc1c(C)nn(-c2ccc(N3CCOCC3)nn2)c1C,-14.2% (inactive),–
COCCn1c(C)cc(C(=O)COC(=O)CNC(=O)c2ccco2)c1C,11.5% (inactive),–
COc1ccc(OC)c(-c2csc(NC(=O)COC(=O)C3CC3)n2)c1,-31.5% (inactive),–
O=C(CN1C(=O)COc2ccccc21)NCCN1CCc2ccccc2C1,-19.6% (inactive),–
O=C(OCN1C(=O)c2ccccc2C1=O)/C(=C\c1ccco1)NC(=O)c1ccccc1,-5.64% (inactive),–
COc1cccc(C(=O)NNS(=O)(=O)c2ccc(F)cc2)c1,8.36% [at 0.457 µM] (inactive),–
S=C(NCCc1ccccc1)NCC1CCCO1 (centres undefined),5.46% (inactive),–
Cc1ccc(S(=O)(=O)c2cn(Cc3ccccc3)c3cc(N4CCCC4)c(F)cc3c2=O)c(C)c1,4.01% (inactive),–
Cc1ccc(COc2ccc(/C=N/NC(=O)CN3CCCCC3)cc2)cc1,-21.8% (inactive),–
O=C(CC1N=C2c3ccccc3N=C(SCc3cccc(Cl)c3)N2C1=O)NCc1ccc2c(c1)OCO2 (centres undefined),-11.8% (inactive),–
COc1ccc(CCNCc2c(C(=O)O)c(C)n(Cc3cccc(C)c3)c2C)cc1OC,-16.7% (inactive),–
O=C(CSc1n[nH]c(-c2ccccc2)n1)N1CCCCC1,6.63% (inactive),–
CN1CCN(c2ccc(NC(=O)c3ccccc3)cc2)CC1,-15.9% (inactive),–

SMILES,"activity change, negative = inhibition",Potency
Cc1nc(N2CCOCC2)c2c(C(=O)NCc3cccc(Cl)c3)c(C)oc2n1,9.33% [at 57.1 µM] (inactive),–
CC1CCN(c2nc3ccc(C(=O)N4CCN(c5ccccc5)CC4)cc3s2)CC1,-37% (inactive),–
Cc1cccc(C(=O)Nc2nnc(S(=O)(=O)N3CCCCCC3)s2)c1,-1.37% (inactive),–
Cc1cc(C)c(NC(=O)CN2CCCCCC2)c(C)c1,-4.99% (inactive),–
Cc1ccc(-c2ccnc3[nH]n(-c4ccccc4)c(=O)c23)cc1,-32.1% (inactive),–
CCOc1cc(/C=C(\C#N)c2nc(-c3cccs3)c(NC(C)=O)s2)ccc1O,-3.53% (inactive),–
O=C(CCSCc1ccccc1F)N1CCN(c2ccc(Cl)cc2)CC1,1.82% (inactive),–
Cc1ccc(NC(=O)c2cc(S(=O)(=O)NCCC3=CCCCC3)ccc2F)cc1C,-1.61% (inactive),–
CCOc1ccccc1NC(=O)Cn1c(=O)n(-c2cccc(C)c2)c(=O)c2c1c1cc(OC)ccc1n2C,-1.41% (inactive),–
NC(=O)CSc1nnc(NC(=O)c2ccc3ccccc3c2)s1,5.1% (inactive),–
Cc1ccc(NC(=O)c2cccs2)cc1S(=O)(=O)N(C)C,9.52% (inactive),–
Cc1cccc(Cn2c(SCc3ccc(C(=O)N4CCC(C)CC4)cc3)nc3ccncc32)c1,-16.1% (inactive),–
O=C(CN1CCN(c2ccc(F)cc2)CC1)Nc1ccccc1,6.8% (inactive),–
CCc1ccc(OCC(=O)N(Cc2ccccc2)C2CCS(=O)(=O)C2)cc1 (centres undefined),4.48% (inactive),–
Cc1ccc(C(=O)CSc2nc(-c3ccccc3)nc3c2CCCC3)c(C)c1,28.9% (inactive),–
COc1ccc(/C=C2\SC(=S)N(CCC(=O)Nc3cccc(C(=O)O)c3)C2=O)cc1OC,–,50.1 µM (active)
O=C(Nc1ccc(F)cc1)N1CCN(c2ccc(F)cc2)CC1,2.02% (inactive),–
O=C(O)c1ccc(-n2cccc2)cc1O,–,56.2 µM (active)
Cc1cccnc1NC(=O)c1cccc(S(=O)(=O)N2CCN(c3ccc(F)cc3)CC2)c1,-30.1% (inactive),–
Cc1cccc(-c2nnc(SCC(=O)N3CCCc4ccccc43)o2)c1,2.41% (inactive),–
CCOC(=O)c1c(C)n(S(=O)(=O)c2ccc(C)cc2C)c2ccc(NS(=O)(=O)c3ccc(C)cc3C)cc12,-21.2% (inactive),–
COc1ccccc1N1CCN(c2ccc(=O)n(CC(=O)NCc3ccc(OC(C)C)cc3)n2)CC1,-12.3% (inactive),–
O=C1/C(=C/c2cccs2)SC(=S)N1C1CCS(=O)(=O)C1 (centres undefined),–,22.4 µM (active)
COc1ccc(N2CCN(C(=O)c3c(C)oc4nc(C)nc(N5CCCC5)c34)CC2)cc1,4.5% [at 57.1 µM] (inactive),–

SMILES,"activity change, negative = inhibition",Potency
CCS(=O)(=O)C1=NSC2=NC(=O)/C(=C\c3ccc(OS(=O)(=O)c4ccccc4)cc3)C(=N)N21,–,56.2 µM (active)
CC(=O)Nc1ccc2nc(SCCOc3cc(C)cc(C)c3)sc2c1,-8.3% (inactive),–
NC(=O)CSc1nnc(NC(=O)c2ccc(Br)o2)s1,–,56.2 µM (active)
COC(=O)CC1Oc2ccccc2-n2cc(-c3ccccc3)nc21 (centres undefined),-31.9% (inactive),–
O=C(Nc1ccc(S(=O)(=O)N2CCC(c3nc4ccccc4s3)CC2)cc1)c1ccccc1F,0.985% (inactive),–
COc1ccccc1CNC(=O)CCn1c(=O)c2ccccc2n(CC(=O)Nc2ccc(Br)cc2F)c1=O,-9.92% (inactive),–
NNc1nc2c(Cl)cccc2s1,–,44.7 µM (active)
COc1ccc(CCNC(=O)CCc2ccccc2O)cc1OC,11.6% (inactive),–
COc1cc(-n2c(C)nc3cc(C(=O)NCc4ccco4)ccc32)cc(OC)c1OC,–,56.2 µM (active)
CC1CCCCC1NC(=O)CSc1nnc(-c2ccncc2)n1CCCN(C)C (centres undefined),–,44.7 µM (active)
COc1ccc(-c2csc(NC(=O)COC(=O)c3ccc(Br)o3)n2)cc1,-0.695% (inactive),–
COc1ccc(N2CCN(Cc3ccc(Br)s3)CC2)cc1,–,17.8 µM (active)
CC(C)(C)C1CCc2c(sc(NC(=O)c3ccccc3F)c2C(=O)N2CCCCC2)C1 (centres undefined),1.75% (inactive),–
CCOC(=O)c1cc(-c2ccccc2)n(CCC(=O)Nc2ccccc2CC)c1C,-1.42% (inactive),–
CCOc1ccc(Nc2nc3c(S(=O)(=O)c4cccc(Cl)c4)nnn3c3ccsc23)cc1,-13% (inactive),–
CCc1ccccc1NC(=O)c1sc2nc3c(cc2c1N)CN(Cc1ccccc1)CC3,-6.05% (inactive),–
CCOC(=O)CSC1=Nc2ccccc2C2=NC(CCC(=O)NCc3ccc(F)cc3)C(=O)N12 (centres undefined),0.0886% (inactive),–
COC(=O)COc1ccc2c(c1C)O/C(=C\c1ccco1)C2=O,–,50.1 µM (active)
CCOC(=O)/C(C#N)=C/c1ccc(N2CCN(Cc3ccccc3)CC2)cc1,32.5% (inactive),–
CCN(CC)C(=O)CSc1nc2ccsc2c(=O)n1Cc1ccccc1Cl,-24.2% (inactive),–
COc1cc(NC(=O)c2noc3c2CSc2ccccc2-3)cc(OC)c1OC,-8.66% (inactive),–
CCOc1cccc(NC(=O)c2ccc(F)c(S(=O)(=O)N(CC)c3cccc(C)c3)c2)c1,8.6% (inactive),–
